Data reported in paper PMC10668032, “Altered binding affinity of SIX1-Q177R correlates with enhanced WNT5A and WNT pathway effector expression in Wilms tumor”.
The full ranking holds about 33,000 sequences; the median of “e-score” is about -0.053, and the highest 2% start at about 0.38. This is one part of a sample in which the highest values are shown more often than they occur.

Biological target: T1, SIX1 homeodomain (reference allele) (human, UniProt Q15475 108-198)
T1 sequence: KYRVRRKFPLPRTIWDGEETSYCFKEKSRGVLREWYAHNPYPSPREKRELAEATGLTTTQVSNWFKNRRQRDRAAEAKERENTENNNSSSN
Test: universal protein binding microarray; Universal all-10-mer PBM (8x60K, AMADID 030236), 300 nM GST-tagged protein, Alexa Fluor 488 anti-GST; buffer, salt, pH and temperature not stated (as in Berger); high values mean tight binding
Conditions: protein: ivt; tags: N-terminal GST; dsDNA, one strand shown
In short: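 Binding was expressed as 8-mer E-scores calculated with the Universal PBM Analysis Suite. The GST-tagged homeodomains, made by in vitro transcription/translation, were applied in duplicate at 300 nM final concentration to universal 'all 10-mer' protein binding microarrays (8×60K format).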

Row | Sequence | binding signal
1 | ATACGGAC | 0.193 ± 0.00348 E-score
2 | GTATCATA | 0.471 ± 0.013 E-score
3 | GAGATCGA | 0.271 ± 0.0142 E-score
4 | AATACGAG | 0.233 ± 0.00564 E-score
5 | ATGTATTG | 0.209 ± 0.0502 E-score
6 | ATGATCAC | 0.309 ± 0.0105 E-score
7 | ATCATTCG | 0.294 ± 0.00745 E-score
8 | CGCGATCC | 0.391 ± 0.0245 E-score
9 | AATACCGG | 0.273 ± 0.0276 E-score
10 | AAGAATAC | 0.214 ± 0.0706 E-score
11 | ATCACCCC | 0.302 ± 0.0208 E-score
12 | GTATAGTA | 0.285 ± 0.0663 E-score
13 | ATCCCATG | 0.311 ± 0.0488 E-score
14 | ATGTGATC | 0.32 ± 0.0109 E-score
15 | ACGGATGA | 0.211 ± 0.0174 E-score
16 | ATCCTGGG | 0.235 ± 0.00999 E-score
17 | GATCACGA | 0.273 ± 0.0518 E-score
18 | ATCGTATC | 0.441 ± 0.0183 E-score
19 | CACGATAG | 0.245 ± 0.0038 E-score
20 | GAGGTATA | 0.365 ± 0.0614 E-score
21 | ATATCTTG | 0.271 ± 0.0944 E-score
22 | TAGGATGA | 0.199 ± 0.0352 E-score
23 | GATACTAC | 0.432 ± 0.0131 E-score
24 | ACGATAGG | 0.269 ± 0.00971 E-score
25 | CCCATGGG | 0.152 ± 0.0229 E-score

Row | Sequence | binding signal
26 | TATAAATA | 0.16 ± 0.095 E-score
27 | GCGGGATA | 0.3486 ± 0.00158 E-score
28 | ATAGCTTA | 0.214 ± 0.0605 E-score
29 | AGTATCCG | 0.396 ± 0.0105 E-score
30 | CGTTAGTA | 0.194 ± 0.00764 E-score
31 | GCTAATAC | 0.244 ± 0.0389 E-score
32 | CGATACTA | 0.424 ± 0.0171 E-score
33 | ATTATACG | 0.302 ± 0.0645 E-score
34 | ATATGCCC | 0.339 ± 0.0543 E-score
35 | CATCCGGA | 0.21 ± 0.0635 E-score
36 | ACTATCCG | 0.35 ± 0.00425 E-score
37 | CATATCAA | 0.452 ± 0.0378 E-score
38 | AGACGTAT | 0.319 ± 0.0844 E-score
39 | AGGATCAT | 0.38 ± 0.0194 E-score
40 | GACTATAC | 0.237 ± 0.00521 E-score
41 | ATATCAAG | 0.423 ± 0.0464 E-score
42 | ACAGATCC | 0.288 ± 0.0336 E-score
43 | ATATTTGA | 0.173 ± 0.0606 E-score
44 | CTCGTATC | 0.367 ± 0.0253 E-score
45 | CCCGTCTA | 0.159 ± 0.00699 E-score
46 | ATACCTGC | 0.342 ± 0.0303 E-score
47 | GAAGATAA | 0.154 ± 0.0705 E-score
48 | ACCAGATC | 0.349 ± 0.0234 E-score
49 | ACCCCCCG | 0.168 ± 0.0136 E-score
50 | ATCCCTAC | 0.307 ± 0.0295 E-score

Row | Sequence | binding signal
51 | CGATCTAG | 0.1577 ± 0.00153 E-score
52 | TATCTCAA | 0.329 ± 0.0572 E-score
53 | CTTGTATA | 0.213 ± 0.0563 E-score
54 | ATCCTGAC | 0.228 ± 0.00948 E-score
55 | GATCCACA | 0.335 ± 0.0765 E-score
56 | CTATACTC | 0.243 ± 0.0735 E-score
57 | CAGATTAA | 0.217 ± 0.0579 E-score
58 | TATCACAA | 0.385 ± 0.049 E-score
59 | GTGAGATA | 0.388 ± 0.0283 E-score
60 | ATGAGACC | 0.295 ± 0.00298 E-score
61 | GATCCATC | 0.364 ± 0.0371 E-score
62 | ATGGTGTA | 0.305 ± 0.00747 E-score
63 | ATTGATAC | 0.465 ± 0.0161 E-score
64 | GATCCTCA | 0.295 ± 0.0129 E-score
65 | TATCAAAA | 0.342 ± 0.1 E-score
66 | GGATGAGA | 0.212 ± 0.0038 E-score
67 | ATGATCCA | 0.391 ± 0.0192 E-score
68 | GACTGATA | 0.4 ± 0.0302 E-score
69 | AGAGATCG | 0.25548 ± 0.000134 E-score
70 | ATATACTA | 0.256 ± 0.0638 E-score
71 | ATCGGTTG | 0.238 ± 0.008 E-score
72 | AGGTTTAT | 0.199 ± 0.0561 E-score
73 | ATATCGCC | 0.441 ± 0.0115 E-score
74 | ATCAGATA | 0.378 ± 0.0255 E-score
75 | GGATCAGA | 0.414 ± 0.0101 E-score

Row | Sequence | binding signal
76 | ATCCCGTA | 0.342 ± 0.0301 E-score
77 | CCATAGGG | 0.162 ± 0.116 E-score
78 | ATCACACG | 0.256 ± 0.0276 E-score
79 | GGTCTCAC | 0.203 ± 0.0591 E-score
80 | CGGGATAA | 0.17 ± 0.0308 E-score
81 | AGGTATGA | 0.242 ± 0.0289 E-score
82 | ATTATACC | 0.389 ± 0.0376 E-score
83 | CTATCTAC | 0.24 ± 0.0207 E-score
84 | GATACCGC | 0.461 ± 0.0131 E-score
85 | AGGTGGAT | 0.305 ± 0.034 E-score
86 | AGCTCGAT | 0.227 ± 0.00607 E-score
87 | CTCATATC | 0.31 ± 0.0778 E-score
88 | GGAGTATA | 0.319 ± 0.0316 E-score
89 | GGATTAGA | 0.165 ± 0.00327 E-score
90 | CCTCTAGA | 0.158 ± 0.0403 E-score
91 | AATATTAA | 0.187 ± 0.0103 E-score
92 | TGGCATAA | 0.177 ± 0.0236 E-score
93 | GTATCGTA | 0.4227 ± 0.00184 E-score
94 | ATACTCAG | 0.35 ± 0.0154 E-score
95 | GGGGTCAA | 0.151 ± 0.00175 E-score
96 | ATACTAGA | 0.218 ± 0.0317 E-score
97 | CCGATCTC | 0.316 ± 0.0192 E-score
98 | GTATCAGA | 0.466 ± 0.0136 E-score
99 | AGATCATA | 0.323 ± 0.00987 E-score
100 | TAACACCA | 0.299 ± 0.0116 E-score

Row | Sequence | binding signal
101 | ATGATCAT | 0.246 ± 0.029 E-score
102 | ATATTCAG | 0.164 ± 0.0437 E-score
103 | AATACGAC | 0.18 ± 0.0741 E-score
104 | ATGATACC | 0.4885 ± 0.000523 E-score
105 | GATTGAGA | 0.151 ± 0.0232 E-score
106 | AGCCCCTA | 0.153 ± 0.0497 E-score
107 | CTGACACC | 0.468 ± 0.0134 E-score
108 | CCGGATGA | 0.275 ± 0.0448 E-score
109 | AATGATAG | 0.309 ± 0.0717 E-score
110 | ATCGCCTC | 0.216 ± 0.0033 E-score
111 | CGTGATAC | 0.4798 ± 0.000721 E-score
112 | CGATGATA | 0.445 ± 0.0281 E-score
113 | CTATCGCC | 0.179 ± 0.0265 E-score
114 | GTATTTAA | 0.172 ± 0.0151 E-score
115 | AGACCCGG | 0.214 ± 0.0594 E-score
116 | CCAATACC | 0.324 ± 0.0157 E-score
117 | AGATCAAC | 0.264 ± 0.0411 E-score
118 | ACCATGAT | 0.269 ± 0.0126 E-score
119 | CCTGATCC | 0.387 ± 0.0469 E-score
120 | CACGATCC | 0.342 ± 0.0744 E-score
121 | GACACCGC | 0.398 ± 0.0204 E-score
122 | TATCTAAA | 0.301 ± 0.0245 E-score
123 | CTCTACAC | 0.163 ± 0.00511 E-score
124 | GATCATCA | 0.34 ± 0.00658 E-score
125 | AATGGTAT | 0.381 ± 0.00619 E-score

Row | Sequence | binding signal
126 | ACTCGGAT | 0.38 ± 0.00767 E-score
127 | CGGATACA | 0.446 ± 0.0132 E-score
128 | GATATGAA | 0.259 ± 0.0356 E-score
129 | ATCCTACC | 0.299 ± 0.0201 E-score
130 | CCGATGCG | 0.215 ± 0.071 E-score
131 | AGTATCAG | 0.46 ± 0.0186 E-score
132 | AAGATATG | 0.303 ± 0.0441 E-score
133 | TAAGTATA | 0.218 ± 0.0666 E-score
134 | CCGGTGTC | 0.431 ± 0.0182 E-score
135 | ATCGGATG | 0.252 ± 0.00376 E-score
136 | ACTACTCG | 0.163 ± 0.00508 E-score
137 | GGATCAAA | 0.372 ± 0.0497 E-score
138 | AATATGGT | 0.177 ± 0.105 E-score
139 | ACTATACC | 0.294 ± 0.0358 E-score
140 | AAAATACC | 0.181 ± 0.0716 E-score
141 | AGCGATAG | 0.209 ± 0.0329 E-score
142 | AGATAGTG | 0.152 ± 0.0589 E-score
143 | ATCGCGTA | 0.189 ± 0.0511 E-score
144 | ATACTGTG | 0.226 ± 0.0353 E-score
145 | CCGCGATA | 0.4109 ± 0.00278 E-score
146 | ATCTCACA | 0.293 ± 0.0554 E-score
147 | CATGATAG | 0.274 ± 0.0672 E-score
148 | ATGACACG | 0.289 ± 0.0161 E-score
149 | ATAGTGCA | 0.163 ± 0.0274 E-score
150 | TCATGGGA | 0.153 ± 0.0225 E-score

Row | Sequence | binding signal
151 | GCCCGATA | 0.33 ± 0.0332 E-score
152 | ATATTGTA | 0.294 ± 0.0399 E-score
153 | ATGTATAA | 0.154 ± 0.0486 E-score
154 | CCTATACG | 0.153 ± 0.0436 E-score
155 | CATCCGCC | 0.237 ± 0.0769 E-score
156 | ACATTATC | 0.165 ± 0.0505 E-score
157 | ATCATGAC | 0.197 ± 0.0404 E-score
158 | GAGATACA | 0.332 ± 0.0042 E-score
159 | CGATCCCA | 0.346 ± 0.0579 E-score
160 | AATCCCAC | 0.158 ± 0.00675 E-score
161 | AAAAGGAT | 0.163 ± 0.102 E-score
162 | ATACCTTG | 0.335 ± 0.0223 E-score
163 | GTATGAGA | 0.167 ± 0.0275 E-score
164 | ATTGATGC | 0.182 ± 0.0328 E-score
165 | ATCAACGA | 0.201 ± 0.0401 E-score
166 | AAATATCA | 0.224 ± 0.158 E-score
167 | TATCATAA | 0.381 ± 0.0345 E-score
168 | ATACGTGG | 0.272 ± 0.04 E-score
169 | CAATGATC | 0.31 ± 0.0312 E-score
170 | AAGAGTAT | 0.277 ± 0.117 E-score
171 | CATGAAAG | 0.157 ± 0.0184 E-score
172 | ATAGAATA | 0.162 ± 0.00811 E-score
173 | CCGGGTGA | 0.201 ± 0.0475 E-score
